Records with an inconclusive call do not appear. Entries that show only a call come without a potency. The source made the active and inactive calls. The call rests on the fitted dose curve.
Experiment: Cytotoxicity counterscreen for inhibitors of SARS-CoV-2 cell entry (AID 1645845); further: nearly all actives have a fitted effect of over 50% in size
Conditions: cell viability (SARS-CoV-2 entry assay cells); series mostly up to 57.1 µM
Text: Assay Provider: Wei Zheng, Ph.D.
National Center for Advancing Translational Sciences, National Institute of Health, Rockville, MD.
SARS-CoV-2 spike protein, within the viral envelope, mediates viral attachment and infection of host cells. The SARS-CoV-2 spike protein specifically binds to the host receptor ACE2 (Angiotensin-converting enzyme 2). This interaction promotes endocytosis of the viral particle, additional events lead to viral-host cell membrane fusion and release of the viral contents, allowing viral replication.
While SARS-CoV-2 requires BSL-3 facilities for live virus work, pseudo-typed partices (PP) that incorporate SARS-CoV-2 spike proteins without replication elements could facilitate studies on viral entry mechanisms in a BSL-2 setting. This PP cell entry assay could also enable screening of small molecule compound libraries in BSL-2 setting to identify inhibitors of SARS-CoV-2 cell entry. To eliminate false positive compounds, ATP content cytotoxicity assay was screened in the same cell line.
SEQUENCE No. (e.g., 1, 2, 3, etc.); […] (e.g., Cells, Incubation, Reagent, etc.); VALUE and DESCRIPTION.
1. Cells. Seed 1500 HEK293-ACE2 cells (Expi293F with stable expression of human ACE2) in 2 uL/well media (DMEM, 10% FBS, 1x L-glutamine, 1x Pen/Strep, 1 ug/ml puromycin) in white 1536-well assay plates (Greiner #782073).
2. Incubation. Incubate at 37 C with 5% CO2 overnight (~16 h).
3. Compounds. Dispense 23 nL/well compounds in DMSO via pin transfer.
4. Incubation. Incubate for 1 h at 37C 5% CO2.
5. Reagent. Dispense 2 uL/well of media (DMEM, 10% FBS, 1x L-glutamine, 1x Pen/Strep, 1 ug/ml puromycin).
6. Incubation. Incubate at for 48h at 37C 5% CO2
7. Reagent. Dispense 4 uL/well of ATPLite 1step luminescence assay reagent (PerkinElmer #6016739).
8. Incubation. Incubate for 15 min at room temperature.
9. Detection. Read luminescence signal (Viewlux plate reader, PerkinElmer). Data was normalized with wells containing cells as 100%, and wells without cells (media only control) as 0%.
Potency means the concentration at half of the fitted maximal effect.

SMILES | Potency | activity change, negative = cytotoxicity
CC(C)(C)c1cnc(CSc2cnc(NC(=O)C3CCNCC3)s2)o1 | inactive | 
CC(C)(C)C(=O)Oc1ccc2c(c1)nc(NC(=O)c1cccc([N+](=O)[O-])c1)n2CCCO | inactive | 
COCCNCCCn1c(C(=O)CF)c(-c2ccc(C)cc2)c2c(N)ncnc21 | inactive | 
COc1ccc2c3n(c(=NC(=O)c4cccnc4)nc2c1OC)CCN3 |  | 3.4% [at 5.25 µM] (inactive)
CCc1c(C(=O)C(N)=O)c2c(OCC(=O)O)cccc2n1Cc1ccccc1 | inactive | 
Cc1cc2c(cc1C1(c3ccc(C(=O)O)cn3)CC1)C(C)(C)CCC2(C)C | inactive | 
CCCCCCCCCCCCCC(=O)N[C@H](CO)[C@H](O)c1ccc([N+](=O)[O-])cc1 | inactive | 
CCCCCCCCCCC(CO)CCCCCCCC (stereo not given) | inactive | 
CC(C)c1ccccc1Cc1cc(C(=O)Nc2ccc(S(=O)(=O)c3ccccc3C(C)(C)C)cc2)c(O)c(O)c1O | inactive | 
CC(C)(C)c1cc(C=C(C#N)C#N)cc(Br)c1O | inactive | 
Cc1nc(N)sc1-c1ccnc(Nc2ccc(N3CCOCC3)cc2)n1 | 3.16 µM (active) | 
O=c1[nH]c(-c2ccc(C(F)(F)F)cc2)nc2c1CSCC2 | inactive | 
N#Cc1c(O)c2c(-c3ccc(-c4ccccc4O)cc3)csc2[nH]c1=O | inactive | 
C/C(=C1\CCOC(=O)S1)N(C=O)Cc1cnc(C)nc1N | inactive | 
CCc1cc(Nc2nccc(-c3c(-c4ccc(OC)c(C(=O)Nc5c(F)cccc5F)c4)nc4ccccn34)n2)c(OC)cc1N1CCC(N2CCN(S(C)(=O)=O)CC2)CC1 | inactive | 
CC(C)c1ccc2c(c1)c(SC(C)(C)C)c(CC(C)(C)C(=O)O)n2Cc1ccc(Cl)cc1 | inactive | 
O=C(O)CCc1ccc(NCc2cccc(Oc3ccccc3)c2)cc1 | inactive | 
O=S(=O)(CC1CS1)c1ccc(Oc2ccccc2)cc1 (stereo not given) | inactive | 
CC(Cc1ccc(O)cc1)NCC(O)c1cc(O)cc(O)c1 (stereo not given) | inactive | 
CC[C@@H](C)[C@H](NC(=O)[C@H](CC1CCCCC1)NC(=O)c1ccno1)C(=O)N1CCC2(CCc3ccccc32)CC1 | inactive | 

SMILES | Potency | activity change, negative = cytotoxicity
CCNC(=O)c1noc(-c2cc(C(C)C)c(O)cc2O)c1-c1ccc(CN2CCOCC2)cc1 | inactive | 
Clc1ccc2ncc(-c3cccc(NC4CNC4)n3)n2c1 | inactive | 
O=C(Nc1cc(Cl)cc2c1[nH]c1cnccc12)c1cccnc1 | inactive | 
Cn1c(NCCN(CCO)CCCc2ccc([N+](=O)[O-])cc2)cc(=O)n(C)c1=O | inactive | 
CC(=O)Nc1ccc(O)cc1 | inactive | 
O=C(O)[C@H](Cc1c[nH]c2ccccc12)N1C(=O)c2ccccc2C1=O | inactive | 
COc1cc(Nc2ncc(F)c(Nc3ccc4c(n3)NC(=O)C(C)(C)O4)n2)cc(OC)c1OC | inactive | 
Cc1cc2c(F)c(Oc3ncnn4cc(OC[C@@H](C)O)c(C)c34)ccc2[nH]1 | inactive | 
CC(=O)Oc1ccccc1C(=O)O | inactive | 
Cn1cc(-c2ccc3nnc(C(F)(F)c4ccc5ncccc5c4)n3n2)cn1 | inactive | 
C#CC1(O)CCC2C3CCC4=CC(=O)CCC4(C)C3CCC21C (stereo not given) | inactive | 
CCN(c1ccccc1)c1cc(NC)[n+](C)c(C)n1 | inactive | 
O=C(Nc1ccncc1)C(=O)c1cn(Cc2ccc(Cl)cc2)c2ccccc12 | inactive | 
CN(C)c1ccc(C2Nc3ccc4ccccc4c3C3=C2C(=O)CC(C)(C)C3)cc1Br (stereo not given) | inactive | 
Cn1c(Nc2ccc(C(F)(F)F)cc2)nc2cc(Oc3ccnc(-c4ncc(C(F)(F)F)[nH]4)c3)ccc21 | inactive | 
C=CCNC(N)=S | inactive | 
CCCCCCCC(=O)OCC(O)CO (stereo not given) | inactive | 
Cc1cc(O)ccc1Cl | inactive | 
O=C(O)[C@@H](c1ccc(OCc2ccc3ccccc3n2)cc1)C1CCCC1 | inactive | 
CN(C)C1CCN(C(=O)c2ccc(NC(=O)Nc3nc(N4CCOCC4)nc(N4CCOCC4)n3)cc2)CC1 | 6.31 µM (active) | 

From PubChem BioAssay (NCATS)
